Measured values as given in the supplement of paper PMC6555819.

How the values were obtained:
Test in all cases: PBM binding z-score (relative to random genomic background probes); higher = stronger binding; sequences stand for … in GC…GCGATTGACAGCGTAGAATGAAGG
[1] = tested on: PPARg:RXRa DBDmut IVT, anti-RXR (DBD mutation: RXRa K156A/R161A, NR concentration 270 nM, RXRa partner concentration 90 nM)
In short: (§1)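 Ligand-free nuclear receptor dimers were bound for 1 h to custom Agilent 4×180K protein-binding microarrays. Detection used antibodies against each partner (one per run). Binding z-scores rest on regression-normalized fluorescence, with random background probes as the reference.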

[2] = tested on: PPARg:RXRa IVT, anti-PPARg (NR concentration 270 nM, RXRa partner concentration 90 nM)
In short: as §1

[3] = tested on: PPARg DBDmut IVT, anti-PPARg (DBD mutation: PPARg1 K132A/R137A, NR concentration 270 nM)
In short: as §1

[4] = tested on: PPARg homodimer (NR concentration 180 nM)
In short: as §1

[5] = tested on: PXR:RXRa (NR concentration 270 nM, RXRa partner concentration 90 nM)
In short: as §1

[6] = tested on: PXR homodimer (NR concentration 270 nM)
In short: as §1

[7] = tested on: RARa:RXR (NR concentration 270 nM, RXRa partner concentration 90 nM)
In short: as §1

[8] = tested on: RARa homodimer (NR concentration 270 nM)
In short: as §1

[9] = tested on: RARb:RXRa (NR concentration 270 nM, RXRa partner concentration 90 nM)
In short: as §1

| Sequence | PBM binding z-score [1] | PBM binding z-score [2] | PBM binding z-score [3] | PBM binding z-score [4] | PBM binding z-score [5] | PBM binding z-score [6] | PBM binding z-score [7] | PBM binding z-score [8] | PBM binding z-score [9] |
| --- | --- | --- | --- | --- | --- | --- | --- | --- | --- |
| ATAGGTAGGTTAGGGTCATTCAGAAAGTAGGGAA | 3.34 | 4.16 | 1.6 | 3.27 | 5.14 | 3.11 | 5.48 | 3.2 | 4 |
| ATATGTCGGTTAGGGTCATTCAGAAAGTAGGGAA | 2.03 | 3.18 | 2.25 | 3.91 | 4.88 | 2.06 | 5.07 | 1.86 | 3.32 |
| ATATGTAGGTTAGGGGCATTCAGAAAGTAGGGAA | 6.62 | 6.65 | 1.93 | 2.07 | 1.43 | 1.48 | 1.52 | 1.74 | 1.86 |
| TCGAGTAGGTTACGGGTGCATTCAGGGATGAAGA | 2.9 | 3.34 | – | 0.289 | 1.62 | 0.692 | 1.33 | -0.909 | 0.994 |
| CTATGCAGGTTAAGGGGGTCATTCAGTTTGAAAG | 4.72 | 5.58 | – | 2.68 | 5.97 | 12.4 | 5.93 | 1.66 | 3.52 |
| CGAACTAGCTCACCAGGACAGTGAAGAGGTTGGA | 0.166 | -0.411 | 0.212 | -0.0125 | -0.706 | -0.202 | -0.594 | -0.478 | -0.409 |
| CGAACTAGGTCGAAGGACAGTGAAAGGCGACGTA | 4.92 | 5.17 | -0.201 | 0.0184 | -0.467 | -0.851 | -0.0163 | -0.8 | 1.18 |
| CTATGTAGGTAAAGGGGGTCATTCAGTTTGAAAG | 6.89 | 7.06 | – | 3.59 | 5.82 | 10.7 | 6.13 | 1.83 | – |
| ATATGTAGGTTAGGGTCATTCTGAAAGTAGGGAA | 6.26 | 6.44 | 1.97 | 2.88 | 4.18 | 1.87 | – | 1.91 | 3.35 |
| TCGAGTAGGTTACGGGGGCAATCAGGGATGAAGA | 4.86 | 6.27 | – | 1.35 | 2.64 | 0.755 | 2.99 | -0.0158 | 2.43 |
| CTATGTAGGTTAAGGAGGTCATTCAGTTTGAAAG | 7 | 7.07 | – | 2.9 | 5.67 | 12 | 4.51 | 0.704 | – |
| TGGAGTAGGTTACGGGGGCATTCAGGGATGAAGA | 6.12 | 7.33 | – | 3.02 | 3.97 | 3.87 | 3.46 | 1.99 | 3.1 |
| CGAACTAGGTCAAAGGACAGTTAAAGGCGACGTA | 7.76 | 8.44 | 1.12 | 2.07 | 1.32 | 0.165 | 2.42 | 0.332 | 4 |
| CCGAGTAGGTTACGGGGGGGCATTCAGTGCGAAT | 5.07 | 5.61 | – | 4.19 | 5.79 | 7.32 | 4.18 | 2.21 | – |
| CGAACTAGGTCACCCGGACAGTGAAGAGGTTGGA | 8.23 | 8.41 | 0.442 | 2.42 | 1.55 | 0.0197 | 2.64 | 0.174 | 4.22 |
| CGAACTAGGTCAGAGGACAGTGAAAGGCGACGTA | 7.39 | 7.68 | -0.191 | 1.33 | 0.248 | -0.238 | 0.823 | -0.0193 | 3.36 |
| CGAACTAAGTCACCAGGACAGTGAAGAGGTTGGA | 2.13 | 1.61 | -0.0362 | 0.131 | -0.257 | 0.203 | 0.00404 | -0.12 | 0.526 |
| ATATGTAGGTTAGGGTCAATCAGAAAGTAGGGAA | 6.1 | 6.62 | 1.96 | 2.82 | 3.61 | 1.38 | 4.43 | 1.88 | 3.59 |
| CGAACTAGGTCAAAGGACAGGGAAAGGCGACGTA | 7.68 | 8.19 | 4.37 | 2.31 | 0.895 | -0.253 | 2.37 | 0.0193 | 3.9 |
| CGAACTAGGTCACCAGGACAGTCAAGAGGTTGGA | 8.33 | 8.73 | 2.35 | 2.43 | 1.51 | 0.0182 | 2.72 | 0.536 | 4.28 |
| TCGAGTAGGTTACGAGGGCATTCAGGGATGAAGA | 3.87 | 4.89 | – | 0.36 | 1.43 | 0.25 | 1.69 | -0.742 | 1.63 |
| TCGAGTAGGTTACGGGCGCATTCAGGGATGAAGA | 2.38 | 2.9 | – | 0.541 | -0.126 | -0.432 | 0.353 | -0.39 | 0.68 |
| CTATGTAGGTTAAGGGGGTCATTCAATTTGAAAG | 7.02 | 7.79 | – | 5.83 | 5.67 | 3.88 | 5.82 | 1.49 | 3.55 |
| CGAACTAGGTCACCTGGACAGTGAAGAGGTTGGA | 8.17 | 8.6 | -0.299 | 1.42 | 1.46 | 0.15 | 2.53 | -0.115 | 4.05 |
| CGAATTAGGTCACCAGGACAGTGAAGAGGTTGGA | 8.17 | 8.71 | 2.04 | 2.36 | 1.78 | 0.578 | 2.92 | 0.711 | 4.52 |
